Unmarked numbers belong to inactive results.
Compound: COc1cccc(CN(C)C(=O)CCl)c1
Assay: log2 ratio of Biotin-Ahx-Ub-VS probe labelling (compound/DMSO); higher = less target engagement, active = hit call of the paper (q ≤ 0.05, log2 ratio ≤ -1)
Conditions: compound concentration: 50uM; treatment time: 3 h
Experimental: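 Round 2 competitive ABPP in HEK293T lysate. Compounds were tested at 50 and 200 µM for 3 h, followed by Biotin-Ahx-Ub-VS enrichment and diaPASEF LC-MS/MS. Values are the average log2 ratio (compound/DMSO) from an unpaired t-test (n=3 treated, n=26 DMSO).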

Chain of UniProt Q93008 (Q93008 whole entry): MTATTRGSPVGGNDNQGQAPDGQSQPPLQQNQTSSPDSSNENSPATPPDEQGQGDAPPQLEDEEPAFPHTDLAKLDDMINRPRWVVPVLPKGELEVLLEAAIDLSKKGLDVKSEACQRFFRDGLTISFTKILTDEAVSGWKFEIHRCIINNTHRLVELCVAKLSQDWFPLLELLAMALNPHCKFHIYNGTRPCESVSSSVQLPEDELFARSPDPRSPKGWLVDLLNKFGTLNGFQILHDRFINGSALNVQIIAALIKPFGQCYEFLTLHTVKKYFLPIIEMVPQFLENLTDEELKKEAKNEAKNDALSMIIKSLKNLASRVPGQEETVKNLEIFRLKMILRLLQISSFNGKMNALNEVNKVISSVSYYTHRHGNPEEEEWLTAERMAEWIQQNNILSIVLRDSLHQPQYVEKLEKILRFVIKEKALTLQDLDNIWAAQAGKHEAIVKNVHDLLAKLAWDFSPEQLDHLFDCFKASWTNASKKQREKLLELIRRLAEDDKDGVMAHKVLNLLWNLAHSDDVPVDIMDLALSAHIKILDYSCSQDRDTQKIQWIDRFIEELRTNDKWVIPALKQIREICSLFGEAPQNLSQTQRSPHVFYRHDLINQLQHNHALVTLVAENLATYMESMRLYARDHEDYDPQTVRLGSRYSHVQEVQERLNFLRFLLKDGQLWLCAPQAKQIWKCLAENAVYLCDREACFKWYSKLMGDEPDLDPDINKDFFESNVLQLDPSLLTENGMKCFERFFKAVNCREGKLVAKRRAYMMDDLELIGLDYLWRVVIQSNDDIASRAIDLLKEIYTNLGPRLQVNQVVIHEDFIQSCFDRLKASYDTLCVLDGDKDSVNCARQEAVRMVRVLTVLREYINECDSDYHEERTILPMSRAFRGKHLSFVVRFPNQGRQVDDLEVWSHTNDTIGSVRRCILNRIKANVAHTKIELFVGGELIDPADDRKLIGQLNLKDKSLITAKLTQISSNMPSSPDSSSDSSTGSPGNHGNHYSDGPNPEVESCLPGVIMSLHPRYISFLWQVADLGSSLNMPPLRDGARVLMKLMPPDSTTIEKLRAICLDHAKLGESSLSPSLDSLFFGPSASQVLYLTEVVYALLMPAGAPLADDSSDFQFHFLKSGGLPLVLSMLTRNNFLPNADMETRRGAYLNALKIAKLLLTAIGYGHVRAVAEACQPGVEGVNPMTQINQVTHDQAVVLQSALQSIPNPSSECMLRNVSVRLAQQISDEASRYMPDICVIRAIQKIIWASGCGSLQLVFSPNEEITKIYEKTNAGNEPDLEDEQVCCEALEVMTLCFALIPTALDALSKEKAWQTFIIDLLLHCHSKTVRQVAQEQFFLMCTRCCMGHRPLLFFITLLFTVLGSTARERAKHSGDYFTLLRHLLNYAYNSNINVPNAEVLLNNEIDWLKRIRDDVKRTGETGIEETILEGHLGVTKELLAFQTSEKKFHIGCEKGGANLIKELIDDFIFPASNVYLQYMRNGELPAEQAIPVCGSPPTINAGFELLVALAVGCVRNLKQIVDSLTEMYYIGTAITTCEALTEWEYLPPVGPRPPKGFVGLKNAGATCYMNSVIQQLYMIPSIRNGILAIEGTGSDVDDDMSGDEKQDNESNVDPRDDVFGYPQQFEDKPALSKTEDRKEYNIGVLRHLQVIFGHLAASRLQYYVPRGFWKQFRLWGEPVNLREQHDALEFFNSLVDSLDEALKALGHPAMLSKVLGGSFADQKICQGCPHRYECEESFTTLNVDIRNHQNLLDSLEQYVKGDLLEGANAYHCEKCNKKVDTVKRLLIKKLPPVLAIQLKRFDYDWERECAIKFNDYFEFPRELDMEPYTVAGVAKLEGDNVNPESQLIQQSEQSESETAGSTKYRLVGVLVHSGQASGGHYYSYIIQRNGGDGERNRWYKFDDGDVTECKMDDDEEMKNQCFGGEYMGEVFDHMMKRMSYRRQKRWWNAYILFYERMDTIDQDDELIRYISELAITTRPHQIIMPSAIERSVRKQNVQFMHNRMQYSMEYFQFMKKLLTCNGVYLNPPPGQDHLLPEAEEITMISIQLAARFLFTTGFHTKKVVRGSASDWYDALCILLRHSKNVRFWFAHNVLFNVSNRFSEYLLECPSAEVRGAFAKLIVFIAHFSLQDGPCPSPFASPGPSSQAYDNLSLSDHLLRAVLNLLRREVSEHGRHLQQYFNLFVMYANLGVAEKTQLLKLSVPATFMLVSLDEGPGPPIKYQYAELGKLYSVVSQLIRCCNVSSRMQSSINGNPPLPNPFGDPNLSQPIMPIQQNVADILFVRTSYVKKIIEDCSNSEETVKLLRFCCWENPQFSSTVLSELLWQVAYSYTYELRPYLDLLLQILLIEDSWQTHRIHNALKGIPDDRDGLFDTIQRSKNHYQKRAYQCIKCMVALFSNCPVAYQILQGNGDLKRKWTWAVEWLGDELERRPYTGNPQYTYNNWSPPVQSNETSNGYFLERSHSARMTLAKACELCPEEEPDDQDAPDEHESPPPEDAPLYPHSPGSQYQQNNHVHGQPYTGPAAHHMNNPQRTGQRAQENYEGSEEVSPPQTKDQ
Chain of UniProt Q9Y4E8 (Q9Y4E8 whole entry): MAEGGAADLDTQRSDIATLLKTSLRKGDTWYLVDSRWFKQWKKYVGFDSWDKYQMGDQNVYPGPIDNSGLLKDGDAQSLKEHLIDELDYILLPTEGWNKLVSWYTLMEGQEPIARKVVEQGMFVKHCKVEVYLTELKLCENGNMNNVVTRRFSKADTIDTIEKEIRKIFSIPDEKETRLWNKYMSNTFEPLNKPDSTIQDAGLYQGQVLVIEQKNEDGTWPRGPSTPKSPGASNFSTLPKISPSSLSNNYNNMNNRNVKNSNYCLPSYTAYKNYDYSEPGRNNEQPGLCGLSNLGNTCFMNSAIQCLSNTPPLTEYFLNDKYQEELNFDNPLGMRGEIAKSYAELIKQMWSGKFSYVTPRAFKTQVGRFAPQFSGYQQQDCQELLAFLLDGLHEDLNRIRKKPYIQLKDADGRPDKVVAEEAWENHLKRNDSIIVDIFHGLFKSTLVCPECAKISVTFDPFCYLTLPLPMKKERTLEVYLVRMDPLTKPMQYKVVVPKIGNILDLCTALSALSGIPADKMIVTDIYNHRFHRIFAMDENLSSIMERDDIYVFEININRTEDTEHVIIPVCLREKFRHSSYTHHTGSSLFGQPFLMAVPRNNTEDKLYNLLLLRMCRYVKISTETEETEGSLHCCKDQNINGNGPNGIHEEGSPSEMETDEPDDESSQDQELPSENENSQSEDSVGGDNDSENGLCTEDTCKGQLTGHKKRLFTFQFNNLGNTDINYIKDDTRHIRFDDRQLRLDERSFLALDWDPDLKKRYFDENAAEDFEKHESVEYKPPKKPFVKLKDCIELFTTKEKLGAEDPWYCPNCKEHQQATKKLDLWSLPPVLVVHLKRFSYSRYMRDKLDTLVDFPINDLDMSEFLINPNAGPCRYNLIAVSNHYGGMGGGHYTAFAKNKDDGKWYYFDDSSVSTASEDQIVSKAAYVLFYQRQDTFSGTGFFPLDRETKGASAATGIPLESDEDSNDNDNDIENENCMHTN
Chain of UniProt P09936 (P09936 whole entry, looked up): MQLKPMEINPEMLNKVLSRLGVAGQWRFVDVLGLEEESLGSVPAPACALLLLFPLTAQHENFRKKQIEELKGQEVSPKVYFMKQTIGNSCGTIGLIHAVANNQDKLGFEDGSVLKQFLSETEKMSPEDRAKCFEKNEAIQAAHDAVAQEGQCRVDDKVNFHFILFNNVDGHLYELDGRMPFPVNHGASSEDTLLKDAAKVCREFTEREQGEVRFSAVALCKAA
Chain of UniProt Q9Y5T5 (Q9Y5T5 whole entry, looked up): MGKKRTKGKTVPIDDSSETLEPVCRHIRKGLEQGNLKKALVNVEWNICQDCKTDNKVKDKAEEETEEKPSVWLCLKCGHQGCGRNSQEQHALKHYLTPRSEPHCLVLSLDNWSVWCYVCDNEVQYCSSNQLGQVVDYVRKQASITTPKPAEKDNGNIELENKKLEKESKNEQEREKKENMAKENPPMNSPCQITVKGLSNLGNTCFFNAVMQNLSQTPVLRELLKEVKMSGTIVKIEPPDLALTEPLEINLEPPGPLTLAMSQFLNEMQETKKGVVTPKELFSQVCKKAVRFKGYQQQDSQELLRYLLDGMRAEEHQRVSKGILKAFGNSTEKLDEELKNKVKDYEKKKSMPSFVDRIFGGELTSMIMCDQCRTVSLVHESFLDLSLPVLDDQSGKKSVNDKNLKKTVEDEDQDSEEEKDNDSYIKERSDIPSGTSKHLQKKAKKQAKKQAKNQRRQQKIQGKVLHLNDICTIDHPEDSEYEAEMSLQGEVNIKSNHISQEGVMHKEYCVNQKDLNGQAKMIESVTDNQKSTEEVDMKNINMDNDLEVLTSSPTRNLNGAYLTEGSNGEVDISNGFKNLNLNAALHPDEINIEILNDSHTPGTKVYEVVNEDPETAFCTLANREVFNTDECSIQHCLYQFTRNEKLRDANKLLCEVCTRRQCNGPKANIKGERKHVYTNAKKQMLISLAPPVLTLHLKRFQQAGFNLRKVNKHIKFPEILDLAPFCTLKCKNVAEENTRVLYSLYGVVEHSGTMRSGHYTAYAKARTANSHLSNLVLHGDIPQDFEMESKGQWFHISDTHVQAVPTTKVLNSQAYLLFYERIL
Chain of UniProt O00303 (O00303 whole entry): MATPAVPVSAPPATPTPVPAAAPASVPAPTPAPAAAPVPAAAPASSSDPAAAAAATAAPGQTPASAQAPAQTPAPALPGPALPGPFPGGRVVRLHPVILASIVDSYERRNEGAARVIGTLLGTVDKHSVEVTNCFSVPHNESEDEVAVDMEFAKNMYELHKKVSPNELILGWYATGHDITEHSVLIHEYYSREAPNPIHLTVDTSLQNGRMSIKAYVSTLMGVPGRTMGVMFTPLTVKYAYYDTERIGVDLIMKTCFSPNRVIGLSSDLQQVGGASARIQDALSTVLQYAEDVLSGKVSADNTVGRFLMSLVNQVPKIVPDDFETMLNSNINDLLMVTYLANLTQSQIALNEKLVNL

Row | Target | log2 ratio of Biotin-Ahx-Ub-VS probe labelling
1 | OTUD7B (UniProt Q6GQQ9) | -0.372
2 | USP14 (UniProt P54578) | -0.0931
3 | USP28 (UniProt Q96RU2) | -0.0726
4 | YOD1 (UniProt Q5VVQ6) | 0.0405
5 | OTUD6B (UniProt Q8N6M0) | -0.149
6 | USP54 (UniProt Q70EL1) | -2.86 (active)
7 | USP16 (UniProt Q9Y5T5) | 0.0263
8 | FAM105A (UniProt Q9NUU6) | -0.133
9 | USP15 (UniProt Q9Y4E8) | -0.185
10 | UCHL1 (UniProt P09936) | -0.0521
11 | USP8 (UniProt P40818) | -0.108
12 | PRPF8 (UniProt Q6P2Q9) | 0.0579
13 | USP10 (UniProt Q14694) | -0.177
14 | USP9X (UniProt Q93008) | -0.0295
15 | EIF3F (UniProt O00303) | -0.14
16 | UCHL3 (UniProt P15374) | -0.285
17 | UniProt O00487 | -0.186
18 | OTUD4 (UniProt Q01804) | -0.113
19 | UCHL5 (UniProt Q9Y5K5) | -0.115
20 | OTUB1 (UniProt Q96FW1) | -0.0418

Same assay, conditions: compound concentration: 200uM; treatment time: 3 h

Row | Target | log2 ratio of Biotin-Ahx-Ub-VS probe labelling
21 | OTUD7B (UniProt Q6GQQ9) | -0.803
22 | USP14 (UniProt P54578) | -0.202
23 | USP28 (UniProt Q96RU2) | -0.646
24 | YOD1 (UniProt Q5VVQ6) | -0.24
25 | OTUD6B (UniProt Q8N6M0) | -0.283
26 | USP54 (UniProt Q70EL1) | -2.26 (active)
27 | USP16 (UniProt Q9Y5T5) | -0.213
28 | FAM105A (UniProt Q9NUU6) | 0.096
29 | USP15 (UniProt Q9Y4E8) | -0.33
30 | UCHL1 (UniProt P09936) | 0.0224
31 | USP8 (UniProt P40818) | -0.0766
32 | PRPF8 (UniProt Q6P2Q9) | 0.0324
33 | USP10 (UniProt Q14694) | 0.037
34 | USP9X (UniProt Q93008) | -0.23
35 | EIF3F (UniProt O00303) | -0.0452
36 | UCHL3 (UniProt P15374) | -0.275
37 | UniProt O00487 | -0.459
38 | OTUD4 (UniProt Q01804) | -0.21
39 | UCHL5 (UniProt Q9Y5K5) | -0.295
40 | OTUB1 (UniProt Q96FW1) | 0.0222

Reference: the supplement of paper PMC11732987, “Enantioselective OTUD7B fragment discovery through chemoproteomics screening and high-throughput optimisation” (Communications Chemistry, 2025)
